# From PubChem BioAssay
# Several values for one entry are separate records, joined by “and”; a condition that tells them apart may be missing. Equal entries are not always repeated. Activity calls are given as the source filed them.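 Rule for the calls, unless noted: active = inhibition at or above 50% relative to wild type and mutant plate controls; inactive = inhibition below 50%.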
# Tests used:
# [1] = endothelial E-selectin expression blockers – imaging, HUVEC, immunofluorescence, MLSMR starter and 10KST1 sets, primary screen (AID 487;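 active = visually confirmed hit in the image check and inhibition above 20%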;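 for inhibition: signal is fraction of cell area covered by stained E-selectin grains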;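 for nuclei count: 100% = median nuclei count of all wells on the same plate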); conditions: HUVEC TNFalpha-induced E-selectin immunofluorescence imaging, at 2 µM; inhibition: stronger effect = higher value; nuclei count: measured here: cell number, toxicity
# [2] = Primary imaging screen for DUSP6 inhibitors that restore phospho-Erk in transfected HeLa cells, chemical complementation (AID 609;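 active = compounds giving at least 50% inhibition in the cell-based MKP-3 phosphatase rescue imaging test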;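 for inhibition: phospho-Erk level distribution per well compared with pooled transfected vehicle control wells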); conditions: HeLa MKP-3 transfected, phospho-Erk imaging KS statistic, at 10 µM, cells stimulated with TPA for 15 min
# [3] = molecular target: Dual specificity protein phosphatase 6 (Homo sapiens) (UniProt Q16828); experiment: as above; conditions: HeLa MKP-3 transfected, phospho-Erk imaging KS statistic; at 10 µM; stronger effect = higher value; cells stimulated with TPA for 15 min
# Sequence of Dual specificity protein phosphatase 6 (Homo sapiens) (Q16828 whole entry, looked up): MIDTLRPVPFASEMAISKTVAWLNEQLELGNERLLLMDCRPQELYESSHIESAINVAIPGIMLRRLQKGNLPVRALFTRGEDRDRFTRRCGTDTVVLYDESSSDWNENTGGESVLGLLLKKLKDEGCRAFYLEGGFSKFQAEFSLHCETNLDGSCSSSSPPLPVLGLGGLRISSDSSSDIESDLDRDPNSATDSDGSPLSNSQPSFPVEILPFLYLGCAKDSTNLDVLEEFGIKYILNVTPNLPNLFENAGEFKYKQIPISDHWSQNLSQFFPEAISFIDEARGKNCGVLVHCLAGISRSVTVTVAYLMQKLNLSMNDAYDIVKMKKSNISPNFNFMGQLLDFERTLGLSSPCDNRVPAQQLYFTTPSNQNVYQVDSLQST
# [4] = molecular target: Voltage-gated potassium channel subunit beta-2 (Rattus norvegicus) (UniProt P62483); experiment: inhibitors of rat Kvbeta2 reductase activity – biochemical, NADPH fluorescence, primary screen (AID 622;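 active = fluorescence slope higher than the sample average by over 3 SD, cut at about -0.22 in these data, passing the limit was not always enough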;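 note: slope of raw intensity against log time taken from 70 to 1610 s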); conditions: recombinant KvBeta, 4-cyanobenzaldehyde reduction, at 10 µM, stronger effect = higher value
# Sequence of Voltage-gated potassium channel subunit beta-2 (Rattus norvegicus) (P62483 whole entry, looked up): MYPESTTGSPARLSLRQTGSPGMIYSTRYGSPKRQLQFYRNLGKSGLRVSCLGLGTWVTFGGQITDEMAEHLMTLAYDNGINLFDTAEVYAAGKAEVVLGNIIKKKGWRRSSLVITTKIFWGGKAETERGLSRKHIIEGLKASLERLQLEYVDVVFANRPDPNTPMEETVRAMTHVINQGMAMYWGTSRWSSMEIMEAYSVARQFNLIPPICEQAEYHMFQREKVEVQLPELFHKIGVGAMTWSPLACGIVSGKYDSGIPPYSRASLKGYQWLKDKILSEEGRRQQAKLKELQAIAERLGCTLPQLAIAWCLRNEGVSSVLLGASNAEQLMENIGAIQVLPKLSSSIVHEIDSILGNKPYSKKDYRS
# [5] = molecular target: Voltage-gated potassium channel subunit beta-2 (Rattus norvegicus) (UniProt P62483); experiment: enhancers of rat Kvbeta2 NADPH turnover – biochemical, NADPH fluorescence, primary screen (AID 623;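 active = NADPH fluorescence slope more negative than the mean of all samples by about 3 SD, 99.7% confidence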;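 note: fluorescence intensity change per second fitted from 20 to 320 s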); conditions: Recombinant KvBeta, NADPH fluorescence decrease slope, 10 min; at 10 µM; stronger effect = lower value
# [6] = molecular target: Alpha-2C adrenergic receptor (Homo sapiens) (UniProt P18825); experiment: compounds altering alpha2C-coupled GIRK flux – cell-based, HEK293 alpha2C/GIRK1/2, thallium flux, primary screen (AID 624;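 active = fluorescence slope after compound addition differing from the mean of all screened samples at 99.7% confidence, in either direction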;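 note: slope of fluorescence ratio to pre-addition baseline per second over 15 to 24 s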); conditions: thallium flux BTC fluorescence, at 10 µM, actives lie on both sides
# Sequence of Alpha-2C adrenergic receptor (Homo sapiens) (P18825 whole entry, looked up): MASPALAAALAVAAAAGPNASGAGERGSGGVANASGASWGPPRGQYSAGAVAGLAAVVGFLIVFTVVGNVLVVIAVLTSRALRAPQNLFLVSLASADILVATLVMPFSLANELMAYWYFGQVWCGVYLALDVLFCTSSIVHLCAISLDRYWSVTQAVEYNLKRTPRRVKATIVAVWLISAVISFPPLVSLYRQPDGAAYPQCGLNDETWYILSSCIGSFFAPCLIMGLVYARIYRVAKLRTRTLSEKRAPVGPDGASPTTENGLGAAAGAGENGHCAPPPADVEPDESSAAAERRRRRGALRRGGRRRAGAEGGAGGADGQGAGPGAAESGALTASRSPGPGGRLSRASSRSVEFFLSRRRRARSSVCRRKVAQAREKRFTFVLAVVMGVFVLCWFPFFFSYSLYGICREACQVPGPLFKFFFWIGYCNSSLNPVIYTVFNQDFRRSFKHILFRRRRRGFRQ
# [7] = inhibitors of larval lipid processing in zebrafish, primary screen, whole organism, PED6 fluorescence, gall bladder and intestine (AID 686;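 active = a full or partial loss of lipid-probe fluorescence in the fish gall bladder, intestine or both, judged by eye; inactive = no fluorescence loss, or compound toxic to the fish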;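 note: larvae 5 to 7 days old with five fish per well; signal comes from phospholipase A2 cleavage of quenched PED6 carried via bile; overnight exposure to compound and PED6 before scoring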); conditions: Zebrafish larvae PED6 lipid processing, fluorescence scoring; screened at 20 µM (by protocol)
# [8] = loss of swimming-algae plug formation – whole organism, Chlamydomonas reinhardtii, WT vs cilia-less mutant, absorbance, 96-well, primary screen (AID 463189); conditions: Chlamydomonas reinhardtii gravitaxis, OD600 absorbance, 2 days; at 10 µM; stronger effect = higher value;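 note: 0% = wild type cc124 cells in DMSO and 100% = ciliumless bld1 mutant cells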
# [9] = blockers of RIG-like receptor reporter activation – cell-based, Sendai virus stimulus, luciferase, 10K MLSCN set, TLR/RLR signaling modifier project, primary screen (AID 602276;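 active = inhibition at or above 50% at 10 µM; inactive = inhibition below 50%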;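 note: firefly luciferase from ISG56 promoter only with Renilla not read in this screen; 0% = Sendai virus plus DMSO and 100% = medium plus DMSO without virus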); conditions: HEK293 RL24 IRF3 luciferase reporter, at 10 µM, stronger effect = higher value
# [10] = TLR3 IRF3 reporter activation blockers – cell-based, poly I:C stimulus, luciferase, 10K MLSCN set, primary screen (AID 602277;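 active = inhibition of the reporter signal at or above 50%; inactive = inhibition below 50%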); conditions: HEK293-TLR3 RL24 IRF3 luciferase reporter, at 10 µM, stronger effect = higher value
# [11] = molecular target: Muscarinic acetylcholine receptor M4 (Homo sapiens) (UniProt P08173); experiment: M4-linked GIRK flux change, two-sided – cell-based, HEK293 M4/GIRK, thallium flux, BTC-AM, M4 allosteric agonist project, primary screen (AID 625;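 active = fluorescence slope after compound addition differing from the mean of all tested samples at 99.7% confidence, mostly higher but some lower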;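 note: thallium influx through GIRK channels coupled to M4 in HEK293 cells with BTC-AM dye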); conditions: at 10 µM, actives lie on both sides
# Sequence of Muscarinic acetylcholine receptor M4 (Homo sapiens) (P08173 whole entry, looked up): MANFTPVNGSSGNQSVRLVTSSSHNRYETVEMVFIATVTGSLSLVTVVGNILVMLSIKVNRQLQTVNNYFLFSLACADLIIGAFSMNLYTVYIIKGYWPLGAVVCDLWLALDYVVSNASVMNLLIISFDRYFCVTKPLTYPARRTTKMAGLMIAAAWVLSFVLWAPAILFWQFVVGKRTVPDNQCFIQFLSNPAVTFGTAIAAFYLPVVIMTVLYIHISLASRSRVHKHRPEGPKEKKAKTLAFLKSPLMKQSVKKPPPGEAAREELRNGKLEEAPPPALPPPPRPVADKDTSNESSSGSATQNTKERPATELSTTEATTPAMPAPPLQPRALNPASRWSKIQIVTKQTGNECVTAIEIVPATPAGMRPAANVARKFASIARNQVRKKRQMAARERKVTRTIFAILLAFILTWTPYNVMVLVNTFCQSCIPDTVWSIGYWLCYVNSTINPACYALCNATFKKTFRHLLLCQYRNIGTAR
# [12] = measured here: cell density z-score
# [13] = measured here: nuclear c-Myc green intensity z-score
# [14] = measured here: nuclear pErk red intensity z-score, stronger effect = higher value
SMILES,inhibition [1],nuclei count [1] [%],"z-score [2, 12]","z-score [2, 13]","z-score [2, 14]",inhibition [3],fluorescence slope [4],NADPH fluorescence slope [5],slope [6],outcome [7],inhibition [8],inhibition [9],inhibition [10],fluorescence slope [11]
O=C(NCC1CCCCN1)c1cc(OCC(F)(F)F)ccc1OCC(F)(F)F (stereo not given),-29.3% (inactive),107,0.584,0.032,0.103,15.3% (inactive),-0.495 (inactive),-5.3e-05 (inactive),0.00342 (inactive),inactive,-10.1% (inactive) and -10.2% (inactive),-8.5% (inactive),50.6% (active),–
CCC(NC(=O)Nc1nnc(C(F)(F)F)s1)(C(F)(F)F)C(F)(F)F,-242% (inactive),141,0.851,-0.831,0.704,18.4% (inactive),-0.449 (inactive),-4.2e-05 (inactive),–,inactive; toxic,9.74% (inactive),–,–,0.00231 (inactive)
CCCCCOc1ccc(Cl)cc1CN1CCOCC1,-77.3% (inactive),110,-0.264,0.0743,-0.781,11.3% (inactive),-0.434 (inactive),-2.1e-05 (inactive),–,inactive,126% (active),–,–,0.00599 (inactive)
CC1(C)CC(=O)C=C(NCCO)C1,-18.5% (inactive),146,1.01,-0.173,-0.675,20.8% (inactive),-0.395 (inactive),-5.8e-05 (inactive),–,inactive,40.3% (inactive),–,–,0.00557 (inactive)
COc1ccc(-n2c(C)c(C(C)=O)c3cc(O)ccc32)cc1,4.2% (inactive),135,-0.551,-0.198,0.861,9.39% (inactive),-0.4 (inactive),-4.1e-05 (inactive),–,inactive,30.2% (inactive),–,–,0.00708 (inactive)
COc1cccc(C(=O)NCC(=O)n2nc(C)cc2C)c1,-70.4% (inactive),88.5,0.974,0.517,-1.04,15.1% (inactive),-0.462 (inactive),-4.4e-05 (inactive),–,inactive,36% (inactive),–,–,0.00505 (inactive)
COc1ccc(OC)c(N=C(C)C2=C(O)COC2=O)c1,-20.1% (inactive),104,-1.31,0.523,0.389,-0.159% (inactive),-0.404 (inactive),6.7e-06 (inactive),–,inactive; toxic,-11.6% (inactive),–,–,0.00554 (inactive)
CCn1cc(/C=N/O)c(C)n1,-98.3% (inactive),153,1.83,-0.528,-0.0353,13.2% (inactive),-0.345 (inactive),-3.9e-05 (inactive),–,inactive,17.2% (inactive),–,–,0.00667 (inactive)
CN1CC(=O)Nc2ccc(F)cc2C1=O,-12.8% (inactive),108,-0.408,1.54,-1.19,7.48% (inactive),-0.414 (inactive),-5.5e-06 (inactive),–,inactive,-6.78% (inactive),–,–,0.0056 (inactive)
COc1cc(C(=O)NCC(=O)n2nc(C)cc2C)cc(OC)c1OC,19% (inactive),141,1.48,0.2,-2.19,20.8% (inactive),-0.389 (inactive),7.5e-06 (inactive),–,inactive; toxic,-4.24% (inactive),–,–,0.00583 (inactive)
CCOC(=O)c1ccc(NCC(O)COc2ccccc2)cc1 (stereo not given),-60.3% (inactive),138,1.4,-0.621,-0.757,3.66% (inactive),-0.343 (inactive),-1.2e-05 (inactive),–,inactive,3.53% (inactive),–,–,0.00673 (inactive)
O=C(CCN1CCCC1Cc1ccccc1)c1ccc2c(c1)OCCO2 (stereo not given),-106% (inactive),162,-1.44,-1.2,0.369,1.75% (inactive),-0.423 (inactive),-6.5e-05 (inactive),–,inactive,7.98% (inactive),–,–,0.00498 (inactive)
O=C(Oc1oc(-c2ccco2)nc1C=Nc1ccccc1)c1ccoc1,-72% (inactive),165,1.16,-0.161,0.106,15.1% (inactive),-0.402 (inactive),-4.5e-05 (inactive),–,inactive,8.33% (inactive),–,–,0.00635 (inactive)
Cc1nc2sc(C)c(C)c2c(=O)o1,-24.2% (inactive),180,-0.563,-1.75,1.05,-5.89% (inactive),-0.39 (inactive),-4.5e-05 (inactive),–,inactive,6.15% (inactive),–,–,0.0058 (inactive)
CCCOc1cccc(CN2CCCCC2c2cccnc2)c1 (stereo not given),-33.4% (inactive),153,0.13,0.714,-0.468,5.57% (inactive),-0.369 (inactive),1.8e-06 (inactive),–,inactive,-12.9% (inactive),–,–,0.00674 (inactive)
COc1ccc(C(=O)N2CCCC(c3ccccc3)C2)cc1 (stereo not given),-91.1% (inactive),167,-0.133,0.389,0.742,-7.79% (inactive),-0.406 (inactive),-4.3e-05 (inactive),–,inactive,8.1% (inactive),–,–,0.00466 (inactive)
CC1(C)CC(=O)C=C(N=CC2=C(O)CC(C)(C)CC2=O)C1,-39.1% (inactive),174,-0.899,1.02,0.848,9.39% (inactive),-0.363 (inactive),-4.6e-05 (inactive),–,inactive,8.63% (inactive),–,–,0.00557 (inactive)
COc1cc(C(=O)Nc2ccccn2)cc(OC)c1OC,-234% (inactive),165,-0.193,-1.03,0.79,-2.07% (inactive),-0.398 (inactive),-5.6e-05 (inactive),–,inactive,6.27% (inactive),–,–,0.00377 (inactive)
COCCN(Cc1ccccc1)P(=O)(O)c1ccccc1OCC(=O)O,-21.2% (inactive),151,1.19,-1.67,0.944,15.1% (inactive),-0.446 (inactive),-4.4e-05 (inactive),–,inactive,19.2% (inactive),–,–,0.00543 (inactive)
COc1cc(C)nc(Oc2ccc(=O)[nH]n2)n1,-34.6% (inactive),147,-0.3,1.04,-1.72,5.57% (inactive),-0.296 (inactive),-4e-05 (inactive),–,inactive,34.1% (inactive),–,–,0.00779 (inactive)
O=c1/c(=C/c2ccccn2)sc2n1CN(c1ccccc1)CN=2,15.3% (inactive),137,0.878,0.58,-0.986,34.2% (inactive),-0.4 (inactive),-4.8e-05 (inactive),–,inactive,32% (inactive),–,–,0.00773 (inactive)
COc1ccc(Cn2ccnc2)cc1Br,-47% (inactive),141,-0.527,1.89,-0.19,18.9% (inactive),-0.302 (inactive),1.1e-06 (inactive),–,inactive,109% (active),–,–,0.00733 (inactive)
Cc1c(C(=O)O)sc(=S)n1-c1ccccc1,-33.5% (inactive),141,0.701,-0.0654,0.165,20.8% (inactive),-0.372 (inactive),-3.1e-05 (inactive),–,inactive,12.3% (inactive),–,–,0.0076 (inactive)
